# Reference: publication PMC5540273 (PLoS ONE, 2017)
# Columns and labels:
# Details in all cases: concentration: 1 μM, replicates: in singlicate; n = 1
# [1] = system: JAK1(JH2domain-pseudokinase)
# [2] = system: JAK2(JH1domain-catalytic)
# [3] = system: JAK3(JH1domain-catalytic)
# JNK1 = system: T1, JNK1
# T1 construct: gene MAPK8
# JNK2 = system: T2, JNK2
# T2 construct: gene MAPK9
# JNK3 = system: T3, JNK3
# T3 construct: gene MAPK10
# KIT-autoinhibited = system: KIT-autoinhibited
# KIT = system: KIT
# LATS1 = system: LATS1
# LATS2 = system: LATS2
# 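Also: KINOMEscan kinase panel screen.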
Structure (SMILES),%Inh [1] [%],%Inh [2] [%],%Inh [3] [%],%Inh (JNK1) [%],%Inh (JNK2) [%],%Inh (JNK3) [%],%Inh (KIT-autoinhibited) [%],%Inh (KIT) [%],%Inh (LATS1) [%],%Inh (LATS2) [%]
Cc1cccc(NC(=O)Nc2ccc(Oc3ncnc4ccn(C)c34)cc2)c1,30,0,9,9,0,0,97,100,5,0
Cn1cc(-c2ccc3c(c2)CCN3C(=O)Cc2cccc(Cl)c2)c2c(N)ncnc21 [GSK2606590],0,16,0,15,42,6,26,100,0,0
COc1ccc(Nc2nccc(NCCNC(=O)c3cc4ccccc4s3)n2)cc1 [GSK1379896],0,23,0,6,27,6,0,5,0,0
O=C(Nc1ccccc1F)NC1CCN(c2ccnc(Nc3ccc(F)cc3)n2)CC1 [GSK1379800],0,0,0,3,0,0,0,7,0,3
O=C(Nc1cccc(-c2nn3ccccc3c2-c2ccnc(Nc3cccc(C(F)(F)F)c3)n2)c1)c1c(F)cccc1F [GSK292658],0,26,0,3,0,0,0,94.6,0,6
Cl.c1ccc(-c2ccc3c(Nc4ccc5[nH]ccc5c4)ccnc3c2)nc1 [GW440138],0,24,0,0,7,2,1,100,0,17
Cc1ccc(F)c(C(=O)Nc2cccc(-c3nn4ccccc4c3-c3ccnc(Nc4cccc(F)c4)n3)c2)c1F [GSK361061],0,8,0,29,38,25,2,99.4,1,23
O=C(NC1CCN(c2ccnc(Nc3ccc(F)cc3)n2)C1)c1cc2ccccc2s1 (centres unmarked) [GSK1379716],0,0,0,24,29,13,0,21,7,0
O=C(Nc1n[nH]c2nc(-c3ccc(O)cc3)ccc12)C1CC1 [SB-710363],33,53,62,25,13,2,0,12,17,10
COc1cc(Nc2nccc(-c3c(-c4cccc(NC(=O)c5c(F)cccc5F)c4)nn4ncccc34)n2)cc(OC)c1OC [GSK327238],0,6,59,39,71,23,31,100,44,28
Nc1ncc(-c2ccc3nccc(-c4ccncc4)c3c2)cc1S(=O)(=O)N1CCOCC1 [GSK1627798],0,0,0,26,19,10,0,16,0,0
Cc1ccc(C)c(NC(=O)NC2CCN(c3ccnc(Nc4ccc(F)cc4)n3)C2)c1 (centres unmarked) [GSK1379720],0,0,0,45,10,0,0,14,12,0
O=C(O)C(F)(F)F.O=C(O)C(F)(F)F.O=c1[nH]ccc2nc(N[C@@H]3CCCNC3)nc(Nc3ccc(S(=O)(=O)N4CCOCC4)cc3)c12 [GSK2177277],82,98.7,99.3,99.4,93.4,98.6,70,99.8,92.6,96.9
COCCOCCOc1cc2ncc3c4ccc(C#N)cc4[nH]c3c2cc1OC,68,11,84,5,0,0,61,73,2,10
NCCCC(NC(=O)c1cc(Br)c(-c2ccnc3[nH]ccc23)s1)c1ccccc1.O=C(O)C(F)(F)F.O=C(O)C(F)(F)F (centres unmarked) [GSK1287544],0,91.3,87,36,22,19,0,22,66,89
COc1cccc(C2=C(Nc3ccc(Cl)c(C(=O)O)c3)C(=O)NC2=O)c1 [SB-390769],0,100,81,52,64,45,0,6,18,100

Structure (SMILES),%Inh [1] [%],%Inh [2] [%],%Inh [3] [%],%Inh (JNK1) [%],%Inh (JNK2) [%],%Inh (JNK3) [%],%Inh (KIT-autoinhibited) [%],%Inh (KIT) [%],%Inh (LATS1) [%],%Inh (LATS2) [%]
Cc1ccc(C(=O)Nc2ccc(Nc3ccnc4cc(-c5nccs5)ccc34)cc2O)cc1.Cl [GW494702],0,25,0,18,3,9,0,73,0,0
CC(C)(C)c1ccc2nccc(Nc3cccc(O)c3)c2c1 [GW856795],0,36,35,32,23,15,9,26,10,0
Cl.NC(=O)c1cccc(Nc2nccc(Nc3ccc(Oc4c(Cl)cccc4Cl)c(Cl)c3)n2)c1 [GW659009],0,72,0,26,5,1,0,17,0,0
CC(=O)N1CCN(c2ccc(Nc3nccc(-c4sc(C(C)C)nc4-c4cccc(NS(=O)(=O)c5cccc(Cl)c5)c4)n3)cn2)CC1 [GSK1660437],0,40,82,13,16,11,0,96.1,0,0
c1ccc(Oc2ccc(Nc3ccnc4cc(-c5ccc(CNCCN6CCOCC6)o5)ccc34)cc2)nc1 [GW567145],0,7,0,18,2,0,4,79,8,0
O=C(Nc1cccc(-c2nn3ccccc3c2-c2ccnc(Nc3cccc(F)c3)n2)c1)c1c(F)ccc(F)c1Cl [GSK357952],0,25,0,11,23,19,0,98.2,0,49
COc1cccc(-c2ccc3c(NC(=O)C4CC4)n[nH]c3n2)c1 [SB-710903],0,17,0,29,14,5,0,15,9,10
CN(C)S(=O)(=O)c1cc(-c2ccc3nccc(-c4cccc(S(N)(=O)=O)c4)c3c2)cnc1N [GSK1669921],12,24,0,17,0,0,0,21,0,14
C[C@@H]1CC[C@@H](C(=O)Nc2ccccc2)CN1c1cc(-c2ccc3c(N)n[nH]c3c2)nc(N)n1 [GSK2286062],2,0,0,0,13,1,0,18,0,2
COc1cccc(NC(=O)NC2CCN(c3ccnc(Nc4cc(OC)c(OC)c(OC)c4)n3)C2)c1 (centres unmarked) [GSK1379763],29,88,0,28,27,39,17,98.5,0,13
COc1ccc(Nc2nccc(N3CCC(NC(=O)Nc4cccc(OC)c4)C3)n2)cc1 (centres unmarked) [GSK1379742],0,26,0,14,13,0,31,49,0,0
COc1ccc(-c2coc3ccc(-c4nnc(SCc5ccc(OC)c(C(F)(F)F)c5)o4)cc23)cc1,32,22,0,0,0,0,7,20,25,0
CSc1cccc2c(-c3ccncn3)c(-c3ccc(F)cc3)nn12 [GW514786],9,9,0,24,71,75,0,0,0,16
COc1cccc(C(=O)Nc2cccc(Oc3ccc4nc(NC(=O)C5CC5)cn4n3)c2)c1,8,13,0,0,10,0,99.7,100,0,0
Fc1ccc(-c2ncn(C3CCNCC3)c2-c2ccnc(Oc3ccc(-c4ccccc4)cc3)n2)cc1 [SB-245391],0,50,41,36,66,46,0,17,0,21
Cc1ccc(S(=O)(=O)Nc2ccc(Nc3nccc(Nc4cccc5[nH]ncc45)n3)cc2)cc1 [GSK581271],16,68,3,44,27,29,0,85,0,0
